BCR signal inh: inhibitors of chronic active B-cell receptor signaling | hit rate 0.05% among 340,000 | Potency, µM (series often up to 46.1 µM), inactives show at the highest dose activity change, negative = inhibition, usual class: inhibitors | ABC-DLBCL IkBa-CBG/CBR reporter, luminescence ratio, 4 h; active = well fitted inhibition curve with a large enough effect in the signal ratio, with a control signal flat, not every such curve was filed as active; inconclusive = small, poorly fitted or top-dose-only effect, or effect the other way, or a change in a side signal; the % refers to the signal ratio;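 also: potency is read from the fitted curve at half-maximal effect; plate controls were basal doxycycline-induced cells for no effect and cells given 10 µM MG132 for full effect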
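Concentration-response series (up to 46 uM) were applied to TMD8 dual-reporter cells for 4 h at 37C with doxycycline. Green/red ratio, after filter-overlap correction, defined %Activity; red signal alone was normalised to basal cells and zero luminescence.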
MCF10A rereplic: inducers of DNA re-replication in MCF 10A breast cells; MCF 10A DNA re-replication, Hoechst nuclear intensity, 48 h; Potency, µM (top dose mostly 46.1 µM), inactives show at the top dose activity, positive = re-replication, most hits filed as activators; hit rate 2.9% among 350,000; AID 624296; also: potency is read from the fitted curve at half-maximal effect; % of control where 0% means no effect; nearly all actives have a fitted effect of over 50% in size
SW480 rereplic: induces DNA re-replication in SW480 colon adenocarcinoma cells. Potency, µM (doses to about 46.1 µM), for inactives: at the top dose re-replication activation, usual class: activators. AID 624297. hit rate 1.8% among 340,000. SW480 DNA re-replication, Hoechst DNA content imaging, 48 h; also: potency is read from the fitted curve at half-maximal effect; % of control where 0% means no effect; nearly all actives have a fitted effect of over 55% in size
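Treated cells incubate 48 hr (37 C, 5% CO2), are stained 40 min with Hoechst, and nuclear fluorescence is enumerated; a rise in nuclei with high DNA signal marks re-replication.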
VP16 counter: inhibits Gal4-VP16 luciferase reporter, ROR gamma counter-screen. Drosophila S2 Gal4-VP16 UAS-luciferase, luminescence, 20 h. Potency, µM (series often up to 53.6 µM), inactives show top-dose activity, negative = inhibition, most hits filed as inhibitors. hit rate 3.5% among 310,000. AID 2546;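 also: Gal4-VP16 expression switched on by copper sulfate through the metallothionein promoter; potency is read from the fitted curve at half-maximal effect; % is scaled to controls: 0 for no effect and ±100 for the full control effect; nearly all actives have a fitted effect of over 50% in size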
Giardia killer: Giardia lamblia killing; Giardia lamblia trophozoite viability; activity change, % at 7.66 µM, hits read low; hit rate 0.15% among 340,000; AID 540267; in the data active = activity change below about -80%; inconclusive = between about -30% and that limit;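 also: parasites exposed to compound for two days anaerobically before the ATP read; % is scaled to controls: 0 for no effect and ±100 for the full control effect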
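Giardia trophozoites, 100 cells per well, were exposed to compounds for 48 hrs at 37 deg C under anaerobic conditions; viability was then read as ATP content by bioluminescence after 15-30 min at room temperature.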
RORg inh: inhibitors of mouse ROR gamma transcriptional activity. P51450. Drosophila S2 Gal4-RORgamma UAS-luciferase reporter, 20 h. Potency, µM (top dose mostly 53.6 µM), without a hit: at the top dose activity change, negative = inhibition, most hits filed as inhibitors. hit rate 5.4% among 310,000. AID 2551; also: potency is read from the fitted curve at half-maximal effect; % is scaled to controls: 0 for no effect and ±100 for the full control effect; nearly all actives have a fitted effect of over 60% in size
Target sequence (P51450 whole entry, looked up, the tested form may be a part): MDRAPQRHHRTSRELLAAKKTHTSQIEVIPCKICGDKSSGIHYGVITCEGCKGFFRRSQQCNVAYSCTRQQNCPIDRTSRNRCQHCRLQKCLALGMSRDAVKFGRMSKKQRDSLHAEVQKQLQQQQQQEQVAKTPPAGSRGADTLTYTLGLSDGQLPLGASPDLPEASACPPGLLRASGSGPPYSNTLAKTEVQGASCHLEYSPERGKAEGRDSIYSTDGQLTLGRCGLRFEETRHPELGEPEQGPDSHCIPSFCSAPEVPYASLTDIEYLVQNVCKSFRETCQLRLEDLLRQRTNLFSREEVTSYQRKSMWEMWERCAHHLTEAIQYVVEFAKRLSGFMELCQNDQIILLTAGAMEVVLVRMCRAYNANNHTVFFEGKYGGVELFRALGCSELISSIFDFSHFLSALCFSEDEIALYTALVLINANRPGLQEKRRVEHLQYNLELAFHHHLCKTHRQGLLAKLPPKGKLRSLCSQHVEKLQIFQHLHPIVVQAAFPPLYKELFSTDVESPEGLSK
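Luciferase reporter read in Schneider cells carrying Gal4-RORγ (mouse) and UAS-Photinus luciferase; cells given compound 1 h before 700 uM copper sulfate induction, then incubated 20 h at ambient temperature.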
* marks the source's active call; other numbers are inactive results; ? = inconclusive; nt = no result given; ! = repeats disagree; [ ] = another dose, or the depositor's remark. In the library only some 8.3% were active in any assay of this set; here they are far more common. Unless noted, calls follow the shape of the dose curve; as a rule, active = well fitted curve in the direction sought with a large enough effect; inconclusive = small, poorly fitted or top-dose-only effect, or another doubt; inactive = no such curve, though single readings can be large; an effect the other way counts as inactive or inconclusive.

SMILES	BCR signal inh	MCF10A rereplic	SW480 rereplic	VP16 counter	Giardia killer	RORg inh
COc1ccc(C(=O)N/N=C/c2ccc(SC)cc2)cc1	?	6.3%	5.17µM*	0.0%	6.7	?
CC(C)CCOCC(O)CCC(=O)NNC(=S)Nc1ccccc1 (centres undefined)	11.5%	-1.6%	-70.8%	?	2.3	11.2µM*
CC(C)(C)c1ccc(C(=O)/C=C2\NC(=O)CS2)cc1	?	?	1.0%	10µM*	?	3.16µM*
CC(=O)c1cccc(NC(=O)N2CCCC2C(=O)Nc2cccc(C)c2)c1 (centres undefined)	?	-0.4%	-7.1%	-1.7%	-5.2	-4.6%[10 µM]
COc1ccc(/C=N\NC(=O)c2ccccc2F)cc1COc1ccc(F)cc1F	?	?	11.6µM*	20µM*	7.1	15.8µM*
CCn1c(C)c(C(C)=O)cc(C#N)c1=O	-2.4%	2.8%	13.5%	3.2%[10 µM]	11.5	-0.2%
CCc1ccc(S(=O)(=O)ON2C(=O)c3ccccc3C2=O)cc1	?	18.4µM*	?	-5.7%	-28.7	13.8%
NCCCC[C@H]1CNC(=O)C(=O)N1CCc1cccc2ccccc12	?	-7.4%	-4.0%	-0.8%	7.5	-11.7%
COc1ccccc1NC(=O)c1ccc(NC(=O)Cc2n[nH]c(=O)c3ccccc23)cc1	?	2.4%	-8.6%	-15.4%	31.7	-15.0%
CCCCn1c(=O)[nH]c(=O)c2c1nc(-c1ccc3ccccc3c1)n2CC	-3.7%	22.5%	-6.1%	3.7%	3.5	-1.1%
Cc1cccc(NC(=O)CN2C(=S)NC(C)(C)CC2C)c1 (centres undefined)	?	-0.4%	-1.2%	?	7.0	?
O=C(N/N=C/c1c[nH]c2ccccc12)c1cc(-c2cccc3ccccc23)n[nH]1	?	9.2µM*	?	?	6.0	-44.8%
CN(C)c1ccc(C(=S)NCc2ccco2)cc1	?	0.8%	-7.4%	7.94µM*	-7.3	3.98µM*
COc1ccc2c(c1)c(CC(=O)NCc1cc([N+](=O)[O-])ccc1O)c(C)n2C(=O)c1ccc(Cl)cc1	?	23.1µM*	-2.3%	?	-9.7	?
COc1ccc(CCC(=O)N2CCN(S(=O)(=O)c3ccc(OC(F)(F)F)cc3)CC2)cc1	0.5%	3.8%	-0.6%	nt	-11.0	nt
Cc1c(Cc2ccccc2)c(=O)oc2cc(OCC(=O)N3CCC(C(=O)O)CC3)ccc12	-10.6%	?	-0.2%	-10.0%	-13.4	-19.8%
COCC(C)N=C1NN=C(c2cccs2)C(CC(=O)O)S1 (centres undefined)	?	15.4%	3.8%	11.2µM*	17.4	2µM*
C=CCc1cccc2cc(C(=O)N3CCN(C(=O)c4ccco4)CC3)c(=O)oc12	7.2%	13µM*	?	-6.9%	36.9	29.5%
COc1ccc(NC(=S)NC(=O)/C=C/c2ccccc2)cc1	1.2%	-0.6%	2.5%	7.08µM*	-21.8	7.08µM*
COc1cc(C(C#N)N2N=C(c3ccccc3)CC2c2ccccc2)ccc1O (centres undefined)	-0.2%	?	14.2%	-93.2%	12.3	7.94µM*
CCc1ccc(-c2nc(CSCC(=O)N3CCN(c4ccccn4)CC3)c(C)o2)cc1	?	49.8%[0.0737 µM]	3.1%	12.6µM*	-9.1	?
COc1ccc(/C=C/C(=O)c2ccoc2)cc1	?	8.9%	-0.6%[9.22 µM]	4.5%	-9.9	9.2%
Cc1ccc(S(=O)(=O)CCc2nnc(NC(=O)c3ccccn3)s2)cc1	-2.9%	-16.6%	-2.9%	7.08µM*	-3.1	?
CCOc1ccc(S(=O)(=O)Nc2cccc(OC)c2)cc1	?	?	?	17.8µM*	-25.6	-30.6%
CSc1nc2ccc3nc(NC(=O)C4COc5ccccc5O4)sc3c2s1 (centres undefined)	?	24.4%	-5.2%	-19.0%	-19.4	10µM*
SMILES	BCR signal inh	MCF10A rereplic	SW480 rereplic	VP16 counter	Giardia killer	RORg inh
CC(=O)Nc1ccc(S(=O)(=O)Nc2nc3ccccc3s2)cc1	?	18.3%	-1.9%	-2.5%	-1.2	-8.9%
CCOc1ccc(CC(=O)Nc2nccs2)cc1	?	-3.2%	-13.5%	-6.0%	-18.6	28.3%
COc1ccc(/C=C(/NC(=O)c2ccccc2)C(=O)N/N=C/c2sccc2C)cc1	?	?	-2.9%	?	-7.4	12.6µM*
O=C(/C=C/Nc1ccccc1O)c1ccco1	?	-7.7%	-2.6%	2.5%	-11.5	?
Cc1cc(C)n(-c2nc(NCCCN(C)C)c3c4c(sc3n2)CCCC4)n1	?	?	?	7.08µM*	-2.7	3.98µM*
CC(=O)N1CCc2c(sc(NC(=O)c3ccc4c(c3)OCCO4)c2C#N)C1	?	14.6µM*	18.4µM*	8.7%	-21.0	4.0%
O=C(C(c1ccccc1)c1ccccc1)N1CCN(CCN2C(=O)c3cccc4cccc(c34)C2=O)CC1	?	14.6µM*	-2.6%	1.9%	3.2	-1.4%
O=C1c2ccccc2CN2C(=O)c3ccccc3CN12	1.0%	-2.1%	-2.7%	-5.5%	-2.1	20.8%
Cc1ccccc1NC(=O)NCCc1ccc(Cl)cc1	?	?	-12.6%	4.1%	8.3	-17.8%
COc1ccc(-c2c(=O)n(OC)c3ccccc3[n+]2[O-])cc1OC	?	?	?	-13.2%	3.0	5.0%
C=CCn1c(SCc2csc(C)n2)nc2sc3c(c2c1=O)CCCC3	?	16.4µM*	3.2%	-5.5%	-5.5	1.6%
O=[N+]([O-])c1ccc(/C=N/Nc2nc(N3CCCC3)nc(N3CCCC3)n2)o1	?	-0.3%	-2.2%	16.6%	-94.6*	-25.7%
Cc1ccccc1NC(=S)NCc1ccc2c(c1)OCO2	-0.5%	6.9%	-5.3%	10µM*	2.1	2.51µM*
NNC(=O)c1[nH]c2ccc([N+](=O)[O-])cc2c1-c1ccccc1	?	?	?	-5.3%	-11.6	-20.1%
Cc1ccc(-n2c(-c3ccc(Cl)cc3)n[nH]c2=S)c(C)c1	?	?	-19.5%	1.12µM*	24.0	1.41µM*
CC1=NN(C(=O)c2csc(C)c2)C(O)(C(F)(F)F)C1 (centres undefined)	-5.4%	-0.3%	2.7%	5.62µM*	-6.7	3.55µM*
NNC(=O)c1cc2ccccc2[nH]1	?	11.6µM*	18.4µM*	2.2%	-1.3	-32.6%
COc1cccc(-c2ccc3ncnc(NCCN4CCOCC4)c3c2)c1	nt	nt	nt	1.6%	nt	?
